Measured values reported in the supplement of paper PMC10338343.
± gives the standard deviation.

What follows are sequences tested on MILI (PIWIL2) piRISC loaded with piRNA #1 (26 nt) (assay: pre-steady-state target cleavage rate (min^-1); guide: piRNA #1 5'p-UGAGGUAGUAGGUUGUAUAGUAUCCA; higher = faster piRNA-guided slicing of the target). Details: auxiliary factor: 500 nM mouse GTSF1.
Method in brief: (§1)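 Cleave-'n-Seq: 1 nM active affinity-purified piRISC with one synthetic guide and 0.1 nM transcribed, DNA-blocked target RNA library were mixed, with or without 500 nM GTSF1 partner protein, in HEPES–potassium acetate buffer at 33 °C for 0–8 or 0–960 min. Uncleaved targets were sequenced and normalised to depth and to weakly complementary targets, three trials were pooled, and k3 was capped at 0.0001 min^-1. The pre-steady-state cleavage rate was fitted […].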

Row | Sequence | pre-steady-state target cleavage rate
1 | GGAGUGGAUACUAUACAACCUAGCUACCUCA | 0.0643 ± 0.006
2 | GGAGUGGUUACUAUACAACCUACUACCUCA | 0.186 ± 0.0089
3 | GGAGUGGAUACUUACAACCUACUACCUCA | 0.141 ± 0.012
4 | GGAGACGAUACUUUACAACCUACUUCCUCA | 0.019 ± 0.0078
5 | GGAGAGGACUACUAUACAACCUACUACCUCA | 0.186 ± 0.016
6 | GGAGAGGAUACAAUACAAGCUACUACCUCA | 0.178 ± 0.017
7 | GGAGUGGAUACUAGUACAACCUACUACCUCA | 0.141 ± 0.011
8 | GGAGUGGAUACUUUACAACGUACUACCUCA | 0.0295 ± 0.0029
9 | GGAGACCAUUCUAUACAACCUACUACCUGA | 0.0973 ± 0.016
10 | GGAGAGGAUACUAUACAACCUACUACCUCCA | 0.152 ± 0.011
11 | GGAGACCAUACUAUACAACCUAGUUCCUCA | 0.0546 ± 0.018
12 | GGAGACGAUAGUAUACAACCUACUACCUCA | 0.147 ± 0.011
13 | GGAGUGGUUACUAUACUACCUACUACCUCA | 0.183 ± 0.01
14 | GGAGACCUAUCAUAUACAACCUACUACCUCA | 0.0423 ± 0.0085
15 | GGAGAGGAUAUCUAUACAACCUACUACCUCA | 0.0599 ± 0.0073
16 | GGAGUCGAUACUAUACAACCUACUUCCUCA | 0.0291 ± 0.0072
17 | GGAGACCUAUCUAUACAACCUACUACCUACA | 0.0858 ± 0.015
18 | GGAGACCUUACAAUACAACCUACUACCUCA | 0.146 ± 0.019
19 | GGAGUGGAUACUAUACAAGCUACUUCCUCA | 0.0765 ± 0.0095
20 | GGAGACCAUACUAUACAACCUACUAACCUCA | 0.226 ± 0.019

Row | Sequence | pre-steady-state target cleavage rate
21 | GGAGUGCAUACUAUACAACCUACUACCACA | 0.124 ± 0.013
22 | GGAGAGGAUACGAUACAACCUACUACCUCA | 0.166 ± 0.011
23 | GGAGACCAUACUAGACAACCUACUACCUCA | 0.151 ± 0.014
24 | GGAGAGGAUACUAUAACAACCUACUACCUCA | 0.161 ± 0.012
25 | GGAGACGAUACUGUACAACCUACUACCUCA | 0.169 ± 0.018
26 | GGAGAGGAUACUAUACAAGCUACUACGUCA | 0.19 ± 0.02
27 | GGAGAGGAUACUAACAACCUACUACCUCA | 0.181 ± 0.013
28 | GGAGUUGAUACUAUACAACCUACUACCUCA | 0.204 ± 0.012
29 | GGAGACCUAUCUAUACAACCUACUACCCCA | 0.123 ± 0.02
30 | GGAGACCUUACUAUACAACCUACUACCAGA | 0.107 ± 0.017
31 | GGAGACCCUACUAUACAACCUACUACCUCA | 0.207 ± 0.021
32 | GGAGACCAUACUAUACAACAUACUACCUCA | 0.0769 ± 0.0092
33 | GGAGACCAUACUAUAGCAACCUACUACCUCA | 0.191 ± 0.016
34 | GGAGACCAUACUAUACAACCUACUCCCUCA | 0.106 ± 0.017
35 | GGAGACGAUACAAUACAUCCUACUACCUCA | 0.312 ± 0.016
36 | GGAGACCAUACUAUACAACUUACUACCUCA | 0.0165 ± 0.0023
37 | GGAGUGGAUACUAUACAACCUACUACGUCA | 0.0515 ± 0.0063
38 | GGAGUGGAUACUAUUCAACCUACUACCUCA | 0.179 ± 0.0081
39 | GGAGACCAUACUAUACAACGUACUUCCUCA | 0.0304 ± 0.0072
40 | GGAGUGGACUACUAUACAACCUACUACCUCA | 0.156 ± 0.01

Each sequence was assayed on EfPiwi piRISC loaded with piRNA #1 (26 nt) (assay: pre-steady-state target cleavage rate (min^-1); auxiliary factor: 500 nM Ephydatia muelleri Gtsf1; guide: piRNA #1 5'p-UGAGGUAGUAGGUUGUAUAGUAUCCA; MIWI and MILI are mouse PIWI proteins and EfPiwi is from a freshwater sponge; tags in brackets are library labels; higher = faster piRNA-guided slicing of the target). Details: not given.
Method in brief: as §1

Row | Sequence | pre-steady-state target cleavage rate
41 | GGAGUGGAUACUAUACAACCUAGCUACCUCA | 0.003 ± 0.0015
42 | GGAGUGGUUACUAUACAACCUACUACCUCA | 0.00957 ± 0.004
43 | GGAGUGGAUACUUACAACCUACUACCUCA | 0.0233 ± 0.011
44 | GGAGACGAUACUUUACAACCUACUUCCUCA | 0.00221 ± 0.002
45 | GGAGAGGACUACUAUACAACCUACUACCUCA | 0.00553 ± 0.0037
46 | GGAGAGGAUACAAUACAAGCUACUACCUCA | 0.0036 ± 0.0019
47 | GGAGUGGAUACUAGUACAACCUACUACCUCA | 0.175 ± 0.056
48 | GGAGUGGAUACUUUACAACGUACUACCUCA | 0.00254 ± 0.0014
49 | GGAGACCAUUCUAUACAACCUACUACCUGA | 0.00652 ± 0.0034
50 | GGAGAGGAUACUAUACAACCUACUACCUCCA | 0.142 ± 0.054
51 | GGAGACCAUACUAUACAACCUAGUUCCUCA | 0.00549 ± 0.0029
52 | GGAGACGAUAGUAUACAACCUACUACCUCA | 0.00758 ± 0.0036
53 | GGAGUGGUUACUAUACUACCUACUACCUCA | 0.00596 ± 0.0023
54 | GGAGACCUAUCAUAUACAACCUACUACCUCA | 0.0103 ± 0.0048
55 | GGAGAGGAUAUCUAUACAACCUACUACCUCA | 0.00594 ± 0.0046
56 | GGAGUCGAUACUAUACAACCUACUUCCUCA | 0.00362 ± 0.0021
57 | GGAGACCUAUCUAUACAACCUACUACCUACA | 0.00445 ± 0.0039
58 | GGAGACCUUACAAUACAACCUACUACCUCA | 0.0117 ± 0.0048
59 | GGAGUGGAUACUAUACAAGCUACUUCCUCA | 0.00402 ± 0.0022
60 | GGAGACCAUACUAUACAACCUACUAACCUCA | 0.00357 ± 0.0025

Row | Sequence | pre-steady-state target cleavage rate
61 | GGAGUGCAUACUAUACAACCUACUACCACA | 0.00342 ± 0.0028
62 | GGAGAGGAUACGAUACAACCUACUACCUCA | 0.00899 ± 0.0037
63 | GGAGACCAUACUAGACAACCUACUACCUCA | 0.0249 ± 0.01
64 | GGAGAGGAUACUAUAACAACCUACUACCUCA | 0.0661 ± 0.025
65 | GGAGACGAUACUGUACAACCUACUACCUCA | 0.0777 ± 0.025
66 | GGAGAGGAUACUAUACAAGCUACUACGUCA | 0.00403 ± 0.0018
67 | GGAGAGGAUACUAACAACCUACUACCUCA | 0.00812 ± 0.0046
68 | GGAGUUGAUACUAUACAACCUACUACCUCA | 0.193 ± 0.06
69 | GGAGACCUAUCUAUACAACCUACUACCCCA | 0.00444 ± 0.0032
70 | GGAGACCUUACUAUACAACCUACUACCAGA | 0.00482 ± 0.0036
71 | GGAGACCCUACUAUACAACCUACUACCUCA | 0.153 ± 0.051
72 | GGAGACCAUACUAUACAACAUACUACCUCA | 0.00326 ± 0.0021
73 | GGAGACCAUACUAUAGCAACCUACUACCUCA | 0.00736 ± 0.0044
74 | GGAGACCAUACUAUACAACCUACUCCCUCA | 0.00669 ± 0.0039
75 | GGAGACGAUACAAUACAUCCUACUACCUCA | 0.00286 ± 0.0019
76 | GGAGACCAUACUAUACAACUUACUACCUCA | 0.00338 ± 0.0027
77 | GGAGUGGAUACUAUACAACCUACUACGUCA | 0.00568 ± 0.0024
78 | GGAGUGGAUACUAUUCAACCUACUACCUCA | 0.0119 ± 0.0052
79 | GGAGACCAUACUAUACAACGUACUUCCUCA | 0.00544 ± 0.0032
80 | GGAGUGGACUACUAUACAACCUACUACCUCA | 0.0107 ± 0.0041
